Tgondii IFNg – T. gondii growth inhibition under IFN-gamma; Toxoplasma gondii growth in IFN-gamma-treated host cells; active compounds read low; activity change, negative = inhibition, % (test concentration not listed); hit rate 3.8% among 69,000; in the data active means activity change below about -70%, passing the limit was not always enough;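 further: host cells are HeLa cells infected with Toxoplasma gondii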
Active calls of the source: *; ! = not confirmed by another sample. The full list was thinned out, with hits kept by preference.

How did COc1cc(OC)cc(C(=O)N2CCC3(CC2)Nc2ccc(Cl)cc2-n2cccc23)c1 do in these assays?
Tgondii IFNg: -9.2

What do the screens show for `O=C(NCCCn1ncc2ccccc21)c1n[nH]c2c1CCC2`?
Tgondii IFNg: 6.9

Results for CCCN1C(=O)CCc2cc(NS(=O)(=O)c3ccc(C(F)(F)F)cc3)ccc21 ?
Tgondii IFNg: -82.3*

How did O=[N+]([O-])c1cc(/C=N/n2cnnc2)ccc1N1CCCC1 do in these assays?
Tgondii IFNg: -90.4*

Results for COc1ccc(-c2nc(Nc3ccc(Cl)cc3)c3ccccc3n2)cc1 ?
Tgondii IFNg: -42.3

What do the screens show for `CS(=O)(=O)N1CCN(C2CCOCC2)CC(C(=O)O)C1` (stereo unspecified)?
Tgondii IFNg: -100.3*

What do the screens show for `Cc1ccc2[nH]c3c(c2c1)CCc1nonc1-3`?
Tgondii IFNg: -98.7*

What do the screens show for `O=c1[nH]nc(C(F)(F)F)n2cccc12`?
Tgondii IFNg: -103.8*

How did CC(C)N(C(=O)c1ccccc1-c1ccccc1C(=O)N(C(C)C)C(C)C)C(C)C do in these assays?
Tgondii IFNg: -86.6*

Results for Cc1cc(C)n(Cc2nc(-c3ccc(NC(=O)c4c(F)cccc4F)cc3)oc2C)n1 ?
Tgondii IFNg: 14.6

How did CC(C)c1ccc2c(c1)CCC1C(C)(CNC(=O)NC(C)(C)C)CCCC21C (stereo unspecified) do in these assays?
Tgondii IFNg: -104.2*

What do the screens show for `C[C@@H]1CN([C@H](C)CO)C(=O)c2cc(N(C)C)ccc2O[C@H]1CN(C)Cc1ccc(Oc2ccccc2)cc1`?
Tgondii IFNg: 60.3

What do the screens show for `COc1ccc2c3c(n(C)c2c1)[C@@H](CO)N(C(=O)Nc1ccc(F)cc1)CC31CCN(S(=O)(=O)c2cccc(C)c2)CC1`?
Tgondii IFNg: -75.5*

What do the screens show for `O=C(c1ccco1)N1CCc2ncnc(N3CCCC3)c2CC1`?
Tgondii IFNg: -9.0

Results for O=C(Nc1ccccc1Sc1c(Cl)cncc1Cl)c1cccs1 ?
Tgondii IFNg: -67.6

Results for CCN1C(=O)N(Cc2cccc(OC)c2)C(=O)C12CCN(Cc1ccc(N3CCCC3)cc1)CC2 ?
Tgondii IFNg: -13.8

Results for CCCC(=O)N1CCCC1c1ncc(C(=O)Nc2ccccc2OC)c(C)n1 (stereo unspecified) ?
Tgondii IFNg: -7.9

Results for CCCCN(CC)C(=O)c1cc2cccnc2n(Cc2ccc(F)cc2)c1=O ?
Tgondii IFNg: -23.7

How did OC1CCCN(Cc2c(-c3cccnc3)[nH]c3cccnc23)C1 (stereo unspecified) do in these assays?
Tgondii IFNg: -18.7

How did COc1ccc(-c2noc(-c3ccc(N4CCC(N5CCCCC5)CC4)nc3)n2)cc1 do in these assays?
Tgondii IFNg: -28.5

How did COc1ccc(-c2nc3c(s2)CN(S(=O)(=O)c2ccc(F)cc2F)CC3)cc1 do in these assays?
Tgondii IFNg: -95.4*

How did Cc1onc(-c2c(Cl)cccc2Cl)c1C(=O)N(C(C)C)C(C)C do in these assays?
Tgondii IFNg: 38.0

How did O=C(CC1Nc2c3ccccc3nc(=S)n2C1=O)N1CCN(c2cccc(C(F)(F)F)c2)CC1 (stereo unspecified) do in these assays?
Tgondii IFNg: -9.6

What do the screens show for `Cc1nc(-c2ccccc2)sc1CCNS(=O)(=O)c1ccccc1`?
Tgondii IFNg: 368.7

How did Cc1cnc(C(=O)N2Cc3cnn(Cc4ccc(F)cc4)c3C2)cn1 do in these assays?
Tgondii IFNg: -2.1

How did COC(=O)c1ccc2c(C(=Nc3ccc(N(C)C(=O)CN4CCN(C)CC4)cc3)c3ccccc3)c(O)[nH]c2c1 do in these assays?
Tgondii IFNg: -77.7*

What do the screens show for `COc1cc(NC(=O)c2ccc(Cl)cc2Cl)ccc1-c1cc2ccccc2oc1=O`?
Tgondii IFNg: -85.0*

Results for CCOc1ccc2oc(=O)cc(CN3CCN(Cc4nc(-c5ccc(OC)cc5)oc4C)CC3)c2c1 ?
Tgondii IFNg: -51.8

How did CCC(CC)C(=O)N1CCCc2c(cnn2-c2ccc(OC)cc2)C1 do in these assays?
Tgondii IFNg: -97.4*

How did CC(=O)N1CCc2c(nc(N(C)C)nc2N(C)CC2CCCO2)C1 (stereo unspecified) do in these assays?
Tgondii IFNg: 20.5

How did O=C1CN(C(=O)CSc2nc(C3CCCCC3)nc3ccccc23)c2ccccc2N1 do in these assays?
Tgondii IFNg: -97.8*

How did COCCC(=O)c1cc(-c2ccn[nH]2)n2ccccc12 do in these assays?
Tgondii IFNg: -29.3

Results for O=C(c1ccccc1Cn1cccn1)N1CCN(c2nc3ccccc3s2)CC1 ?
Tgondii IFNg: -56.7

Results for C[C@@H]1CCCCO[C@@H](CN(C)S(=O)(=O)c2ccc(Cl)cc2)[C@@H](C)CN([C@H](C)CO)C(=O)c2cc(NC(=O)Nc3ccc(C(F)(F)F)cc3)ccc2O1 ?
Tgondii IFNg: 43.8

What do the screens show for `COc1ccccc1-c1nc(Cc2noc(-c3ccc(F)cc3)n2)c(C)o1`?
Tgondii IFNg: 22.9

Results for COC(=O)Cn1c(-c2ccccc2)cn2c3c(=O)n(C)c(=O)n(C)c3nc12 ?
Tgondii IFNg: -7.8

Results for CNC(=O)c1ccc(CN2CCCC(CCc3ccccc3C)C2)cc1 (stereo unspecified) ?
Tgondii IFNg: -7.4

How did COc1cc2ncnc(Nc3cccc(Cl)c3)c2cc1OC do in these assays?
Tgondii IFNg: -69.6

Results for COc1ccc(-c2nc(C)c(C(C)=O)n2O)cc1OC ?
Tgondii IFNg: 10.5

How did Cc1ccc(CN2CC[C@@H](N3CCOCC3)[C@H]2Cc2cnn(C)c2)o1 do in these assays?
Tgondii IFNg: 10.9

How did O=S(=O)(c1ccc(Cl)cc1)N1CCC2(CC1)Nc1ccc(Cl)cc1-n1cccc12 do in these assays?
Tgondii IFNg: 10.6

What do the screens show for `Cc1ccc(NC(=O)c2nnn(Cc3nc(-c4cccc(Cl)c4)oc3C)c2C)cc1F`?
Tgondii IFNg: 76.7

How did CC(C)CN1CCN(C(=O)NCc2ccc(F)cc2)C(C)C1=O (stereo unspecified) do in these assays?
Tgondii IFNg: -4.3

How did CCCc1nc(N2Cc3cnc(Cc4ccc(OC)cc4)nc3C2)no1 do in these assays?
Tgondii IFNg: -42.9

What do the screens show for `CC(C)C1N(C(=O)CN2CCN(C)CC2)CCCN1S(=O)(=O)c1ccccc1` (stereo unspecified)?
Tgondii IFNg: 23.3

What do the screens show for `O=C(c1ccccc1)N1CCN(C(=O)c2ccccc2)CC1`?
Tgondii IFNg: -9.7

What do the screens show for `Cc1cnc(C)c(N2CCN(Cc3c(CO)cnc(C)c3O)CC2)n1`?
Tgondii IFNg: -3.8

What do the screens show for `Cc1c(C(=O)N2CC(C)CC(C)C2)oc2ccc3c(c12)C(=O)CC1(CCCCCC1)O3` (stereo unspecified)?
Tgondii IFNg: -99.3*

What do the screens show for `C[C@@H]1CN([C@@H](C)CO)C(=O)c2ccccc2-c2ccccc2CO[C@@H]1CN(C)C(=O)Nc1ccc(-c2ccccc2)cc1`?
Tgondii IFNg: -59.9

What do the screens show for `O=C(c1ccco1)N1CCc2ncnc(NC3CC3)c2CC1`?
Tgondii IFNg: -86.0*

Results for COc1cc(C)nc(OCCNC(=O)COc2ccc(Cl)cc2C)n1 ?
Tgondii IFNg: -7.7

How did CCOCC1CN(C(=O)Cc2ccccn2)Cc2c1cnn2CC (stereo unspecified) do in these assays?
Tgondii IFNg: -3.0
